# Results: PubChem BioAssay (NCATS)
# Results filed as inconclusive are left out. Entries that show only a call come without a potency. Calls of active or inactive are those of the source. Unless noted, calls come from the whole dose curve; as a rule, active = well fitted curve in the direction sought with a large enough effect; inconclusive = small, poorly fitted or top-dose-only effect, or another doubt; inactive = no such curve, though single readings can be large; an effect the other way counts as inactive or inconclusive.
# Experiments:
# [1] = AP1 Signaling Pathway (AID 357; active = well fitted curve in either direction with a large enough effect, not every such curve was filed as active;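 note: ME-180 reporter cells stimulated with EGF at its EC50 level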); settings: ME-180 AP-1-bla reporter, EGF-induced, beta-lactamase ratio, 5 h; at 38 µM (top of the series)
# Procedure, shortened: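 Modulation of EGF-driven AP-1 transcription was assessed with a beta-lactamase reporter in ME-180 cells. Compound and EC50 EGF were co-incubated 5 hours at 37 °C before 2.5-hour CCF4 loading at room temperature and dual-emission reading.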
# [2] = target: Cytochrome P450 1A2 (Homo sapiens) (UniProt P05177); assay: p450-cyp1a2 (AID 410; calls by dose curve; note: potency is the fitted concentration of half-maximal effect)
# Cytochrome P450 1A2 (Homo sapiens), sequence (P05177 whole entry, looked up): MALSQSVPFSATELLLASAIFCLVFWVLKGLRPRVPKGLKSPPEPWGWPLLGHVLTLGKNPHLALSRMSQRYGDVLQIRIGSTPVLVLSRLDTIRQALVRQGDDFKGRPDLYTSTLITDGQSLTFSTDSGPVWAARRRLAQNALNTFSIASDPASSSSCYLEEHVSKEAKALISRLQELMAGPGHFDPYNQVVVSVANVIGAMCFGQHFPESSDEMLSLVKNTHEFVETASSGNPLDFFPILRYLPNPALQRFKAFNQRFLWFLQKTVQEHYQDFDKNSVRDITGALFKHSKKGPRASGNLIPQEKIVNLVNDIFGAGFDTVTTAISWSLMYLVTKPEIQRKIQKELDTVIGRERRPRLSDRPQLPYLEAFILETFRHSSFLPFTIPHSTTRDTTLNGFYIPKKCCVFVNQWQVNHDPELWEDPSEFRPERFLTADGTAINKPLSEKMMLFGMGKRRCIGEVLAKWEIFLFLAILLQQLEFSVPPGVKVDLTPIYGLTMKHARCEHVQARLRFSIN
# Procedure, shortened: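 Human CYP1A2 (20nM) demethylated Luciferin-ME at its Km (100uM) in 100mM KPO4. After 10 min compound preincubation, NADPH regeneration ran the reaction 60 min at room temperature. Luciferin was read by luminescence, normalized to 57 uM furafylline.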
# [3] = NFAT Signaling Pathway (AID 444; active = well fitted curve in either direction with a large enough effect, not every such curve was filed as active;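 note: carbachol stimulus at about its EC50 of 1 µM final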); settings: Jurkat NFAT-bla M1, carbachol, beta-lactamase ratio, 5 h; at 38 µM (top of the series)
# Procedure, shortened: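 Jurkat cells carrying an NFAT-driven β-lactamase reporter and co-transfected muscarinic M1 receptor were treated with compound plus carbachol (1 uM final, an EC50 level) for 5 h at 37 °C. CCF4 loading followed for 1 h at RT; 460/530 nm ratio gave %activity.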
# [4] = Stat Signaling Pathway (AID 446; active = well fitted curve in either direction with a large enough effect, not every such curve was filed as active;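 note: ME-180 cervical cancer cells given 40 pM IL-6 alongside compound; SIE-controlled beta-lactamase reporter measured as 460/530 nm FRET emission ratio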); settings: ME-180 SIE beta-lactamase reporter, IL-6 stimulated, 5 h; at 38 µM (top of the series)
# Procedure, shortened: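 Screening format detects activators and inhibitors alike: ME-180 SIE-bla cells stimulated at 40 pM IL-6 for 5 hrs with compound, then dual-emission beta-lactamase read at 405 nm excitation.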
# [5] = target: Glucocorticoid receptor (Homo sapiens) (UniProt P04150); assay: GR-GFP Redistribution (AID 450;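 active = compounds whose dose series gives a full or clear partial fitted curve of increased nuclear translocation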; note: potency is the fitted concentration of half-maximal effect); settings: U2OS GR-GFP nuclear translocation, laser cytometry, 2 h
# Glucocorticoid receptor (Homo sapiens), sequence (P04150 whole entry, looked up, the tested form may be a part): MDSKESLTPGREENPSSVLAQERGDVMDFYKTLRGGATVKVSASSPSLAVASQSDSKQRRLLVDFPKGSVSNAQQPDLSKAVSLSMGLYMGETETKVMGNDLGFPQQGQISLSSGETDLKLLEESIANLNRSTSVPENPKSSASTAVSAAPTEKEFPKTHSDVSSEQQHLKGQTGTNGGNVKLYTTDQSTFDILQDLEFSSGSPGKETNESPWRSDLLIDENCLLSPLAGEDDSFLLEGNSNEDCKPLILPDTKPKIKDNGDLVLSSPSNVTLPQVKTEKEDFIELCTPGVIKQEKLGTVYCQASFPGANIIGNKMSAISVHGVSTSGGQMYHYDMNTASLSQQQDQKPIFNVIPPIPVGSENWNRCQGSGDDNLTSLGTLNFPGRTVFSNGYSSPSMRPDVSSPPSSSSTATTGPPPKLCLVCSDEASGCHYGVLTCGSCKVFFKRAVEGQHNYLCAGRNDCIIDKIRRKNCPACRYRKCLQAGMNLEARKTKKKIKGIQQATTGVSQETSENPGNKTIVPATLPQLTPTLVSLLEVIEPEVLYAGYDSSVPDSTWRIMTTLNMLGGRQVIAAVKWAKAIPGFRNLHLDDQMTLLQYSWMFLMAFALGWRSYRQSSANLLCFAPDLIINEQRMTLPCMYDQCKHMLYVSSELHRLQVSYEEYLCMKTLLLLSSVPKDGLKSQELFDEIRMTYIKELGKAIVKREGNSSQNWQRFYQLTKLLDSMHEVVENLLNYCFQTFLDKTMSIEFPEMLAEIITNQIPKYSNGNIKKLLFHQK
# [6] = target: Glucocorticoid receptor (Homo sapiens) (UniProt P04150); assay: GR-EFC Redistribution (AID 451; calls by dose curve; note: potency is the fitted concentration of half-maximal effect); settings: CHO-K1 GR-EFC translocation, beta-gal luminescence, 2 h
# Procedure, shortened: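 CHO-K1 cells stably expressing nuclear-localized β-gal enzyme acceptor and GR fused C-terminally to the enzyme donor fragment; ligand-driven nuclear translocation restores β-gal by complementation. Compounds titrated up to 46 uM final, 2 h at 37 °C; luminescence read.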
# [7] = target: Mitogen-activated protein kinase 10 (Mus musculus) (UniProt Q61831); assay: JNK3 AlphaScreen Assay (AID 530; active = well fitted curve in either direction with a large enough effect, not every such curve was filed as active;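 note: kinase came from lysate of stimulated human HepG2 cells; signal reports phosphorylation of biotinylated GST-cJun 1-79 at Ser73 with 10 µM ATP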)
# Procedure, shortened: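 JNK3 came from HepG2 lysates pre-activated with IL-1beta and TNF-alpha and phosphorylated biotinylated GST-cJun (1-79) at 10 uM ATP, pH 7.6, room temperature. Compounds were titrated. AlphaScreen signal used anti-phospho-cJun (Ser73) antibody.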
# [8] = target: 3',5'-cyclic-AMP phosphodiesterase 4B (Homo sapiens) (UniProt Q07343); assay: qHTS Assay for Inhibitors of PDE-IV (AID 607; active = well fitted activation curve with a large enough effect in the main read-out, with a control signal flat, not every such curve was filed as active)
# 3',5'-cyclic-AMP phosphodiesterase 4B (Homo sapiens), sequence (Q07343 whole entry, looked up): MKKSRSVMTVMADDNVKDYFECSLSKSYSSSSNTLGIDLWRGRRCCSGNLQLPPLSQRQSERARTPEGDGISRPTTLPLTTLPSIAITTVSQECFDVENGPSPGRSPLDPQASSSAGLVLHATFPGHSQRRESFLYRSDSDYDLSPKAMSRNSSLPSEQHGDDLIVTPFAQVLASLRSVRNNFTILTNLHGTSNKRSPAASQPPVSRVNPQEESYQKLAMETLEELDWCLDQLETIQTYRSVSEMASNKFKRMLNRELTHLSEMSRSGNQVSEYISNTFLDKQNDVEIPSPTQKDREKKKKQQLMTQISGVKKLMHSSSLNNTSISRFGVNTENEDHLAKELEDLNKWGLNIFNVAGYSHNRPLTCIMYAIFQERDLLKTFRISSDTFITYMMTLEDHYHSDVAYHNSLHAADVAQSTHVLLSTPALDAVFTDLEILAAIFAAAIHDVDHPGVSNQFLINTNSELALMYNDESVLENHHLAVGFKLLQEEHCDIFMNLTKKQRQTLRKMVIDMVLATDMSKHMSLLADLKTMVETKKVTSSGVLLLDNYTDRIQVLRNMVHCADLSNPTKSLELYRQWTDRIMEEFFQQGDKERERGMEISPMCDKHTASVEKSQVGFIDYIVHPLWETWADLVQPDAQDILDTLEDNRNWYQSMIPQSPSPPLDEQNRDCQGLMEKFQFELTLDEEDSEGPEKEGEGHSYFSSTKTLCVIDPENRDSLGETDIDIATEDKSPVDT
# Procedure, shortened: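 The readout is membrane depolarisation from a cAMP-sensing CNG channel, detected with a potential dye at ex 535/em 590. Cells were HEK293-derived (endogenous PDE-IV) at 1000 cells/well, titrated up to 22.9 uM final.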
# [9] = target: Guanine nucleotide-binding protein G(i) subunit alpha-1 (Homo sapiens) (UniProt P63096); assay: qHTS Assay for Inhibitors of RGS12 GoLoco Motif Activity (Green Fluorophore) (AID 879);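 note: negative values mean loss of peptide binding seen as reduced polarization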
# Guanine nucleotide-binding protein G(i) subunit alpha-1 (Homo sapiens), sequence (P63096 whole entry, looked up): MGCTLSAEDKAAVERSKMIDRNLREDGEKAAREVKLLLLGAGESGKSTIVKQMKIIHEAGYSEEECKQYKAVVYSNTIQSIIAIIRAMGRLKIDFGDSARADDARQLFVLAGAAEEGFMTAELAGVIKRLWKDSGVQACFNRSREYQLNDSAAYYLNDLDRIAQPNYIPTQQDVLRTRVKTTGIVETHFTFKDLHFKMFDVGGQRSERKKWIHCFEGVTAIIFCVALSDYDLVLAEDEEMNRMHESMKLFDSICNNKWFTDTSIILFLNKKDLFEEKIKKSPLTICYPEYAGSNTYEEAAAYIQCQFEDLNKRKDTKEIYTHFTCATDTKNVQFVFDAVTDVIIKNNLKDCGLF
# Procedure, shortened: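 Fluorescence polarization assay: 50 nM Gαi1 with 10 nM FITC-labeled RGS12 GoLoco peptide in 10 mM Tris pH 7.5, 150 mM NaCl, 0.1 mM GDP, 0.05% NP40, 10 min at room temperature with compound.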
# [10] = target: Cytochrome P450 3A4 (Homo sapiens) (UniProt P08684); assay: qHTS Assay for Activators of Cytochrome P450 3A4 (AID 885); note: nearly all actives have a fitted effect of over 65% in size
# Cytochrome P450 3A4 (Homo sapiens), sequence (P08684 whole entry, looked up): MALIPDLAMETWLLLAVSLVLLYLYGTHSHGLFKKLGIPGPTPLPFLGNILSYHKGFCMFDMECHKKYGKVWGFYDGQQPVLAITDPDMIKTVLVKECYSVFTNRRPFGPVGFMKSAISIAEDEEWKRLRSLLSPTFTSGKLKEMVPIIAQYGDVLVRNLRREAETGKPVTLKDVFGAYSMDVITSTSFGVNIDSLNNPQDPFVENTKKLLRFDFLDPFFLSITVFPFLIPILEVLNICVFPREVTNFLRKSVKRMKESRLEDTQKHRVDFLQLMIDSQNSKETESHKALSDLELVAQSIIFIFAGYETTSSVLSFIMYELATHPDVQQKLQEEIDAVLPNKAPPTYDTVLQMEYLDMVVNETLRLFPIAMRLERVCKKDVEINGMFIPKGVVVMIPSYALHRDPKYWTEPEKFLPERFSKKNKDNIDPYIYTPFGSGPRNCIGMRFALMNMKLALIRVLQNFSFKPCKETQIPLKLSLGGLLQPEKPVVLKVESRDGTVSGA
# Procedure, shortened: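 Steps: enzyme/substrate mix dispensed; compound added, 10 min RT; NADPH regeneration solution added, 60 min RT; luciferin detection buffer stops reaction; 20 min later luminescence measured.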
# [11] = qHTS Assay for Identification of Small Molecule Antagonists for Thrombopoietin (TPO) Signaling Pathway (AID 918); settings: TPO-dependent cell signaling reporter, antagonist mode; note: potency is the fitted concentration of half-maximal effect; nearly all actives have a fitted effect of over 60% in size
# Procedure, shortened: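 Murine Ba/F3 cells stably expressing human TPO receptor and a Glycoprotein IIb promoter–luciferase reporter were IL-3-starved overnight, treated with compounds plus TPO (26 pM final, its EC50) for 24 hrs at 37 C, then read by luminescence.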
# [12] = target: Muscarinic acetylcholine receptor M1 (Rattus norvegicus) (UniProt P08482); assay: qHTS Assay for Antagonists of Acetylcholine Muscarinic M1 Receptor: Kinetic Measurement of Intracellular Calcium Response (AID 943);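 note: Fluo-4 calcium signal as peak divided by basal fluorescence over 4 min; nearly all actives have a fitted effect of over 75% in size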
# Muscarinic acetylcholine receptor M1 (Rattus norvegicus), sequence (P08482 whole entry, looked up): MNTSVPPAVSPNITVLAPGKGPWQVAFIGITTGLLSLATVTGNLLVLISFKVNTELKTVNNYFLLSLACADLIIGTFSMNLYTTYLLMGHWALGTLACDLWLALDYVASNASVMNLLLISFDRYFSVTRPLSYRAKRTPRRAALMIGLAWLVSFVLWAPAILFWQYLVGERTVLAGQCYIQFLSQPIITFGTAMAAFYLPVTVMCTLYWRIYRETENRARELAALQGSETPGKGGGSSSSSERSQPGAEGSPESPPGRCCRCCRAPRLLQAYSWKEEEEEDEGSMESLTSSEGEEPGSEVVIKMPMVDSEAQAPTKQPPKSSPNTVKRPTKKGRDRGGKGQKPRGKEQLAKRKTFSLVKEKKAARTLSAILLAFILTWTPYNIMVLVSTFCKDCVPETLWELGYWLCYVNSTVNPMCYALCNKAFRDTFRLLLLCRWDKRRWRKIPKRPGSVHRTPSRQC
# Procedure, shortened: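 CHO cells stably expressing rat M1 were loaded with no-wash Fluo-4 dye for 1 h at 37C, pre-incubated 10 min with compound, then challenged with EC80 carbachol (100 nM final); kinetic calcium read 4 min, peak/basal ratio.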
# [13] = target: Muscarinic acetylcholine receptor M1 (Rattus norvegicus) (UniProt P08482); assay: qHTS Assay for Antagonists of Acetylcholine Muscarinic M1 Receptor: Measurement of IP-One Response (AID 944); note: nearly all actives have a fitted effect of over 75% in size
# Procedure, shortened: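 CHO cells expressing rat M1 receptor, recovered overnight, were pre-incubated 10 min with compound, then stimulated 30 min with carbachol at EC80 (200 nM) in LiCl-containing buffer, pH 7.4. IP1 accumulation was read by HTRF (620/665 nm).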
# [14] = target: Pyruvate kinase PKM (Homo sapiens) (UniProt P14618); assay: qHTS Assay for Activators of Human Muscle Pyruvate Kinase (AID 954; active = well fitted curve in the direction sought with a large enough effect, not every such curve was filed as active)
# Pyruvate kinase PKM (Homo sapiens), sequence (P14618 whole entry, looked up): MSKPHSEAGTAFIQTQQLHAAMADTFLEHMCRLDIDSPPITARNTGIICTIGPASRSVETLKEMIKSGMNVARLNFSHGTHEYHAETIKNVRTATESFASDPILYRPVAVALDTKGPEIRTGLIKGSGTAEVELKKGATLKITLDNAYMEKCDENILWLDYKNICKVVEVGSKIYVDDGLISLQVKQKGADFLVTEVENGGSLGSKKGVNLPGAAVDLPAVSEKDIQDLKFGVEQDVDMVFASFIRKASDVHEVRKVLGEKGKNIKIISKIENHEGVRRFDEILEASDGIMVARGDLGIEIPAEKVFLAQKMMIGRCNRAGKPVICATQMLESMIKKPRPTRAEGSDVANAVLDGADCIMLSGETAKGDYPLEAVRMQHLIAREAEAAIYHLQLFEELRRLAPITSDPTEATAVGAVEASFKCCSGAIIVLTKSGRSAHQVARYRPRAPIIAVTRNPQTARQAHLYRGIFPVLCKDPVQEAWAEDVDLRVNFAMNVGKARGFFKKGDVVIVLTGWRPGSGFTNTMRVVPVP
# Procedure, shortened: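 Reaction: 0.1 nM purified PKM2 with 0.5 mM phosphoenolpyruvate and 0.1 mM ADP, room temperature, 1 h. Readout: luciferase-based ATP luminescence after stop reagent. Activators judged against a 0.3 nM enzyme column.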
# [15] = target: Pyruvate kinase (Leishmania mexicana) (UniProt Q27686); assay: qHTS Validation Assay for Activators of Leishmania Mexicana Pyruvate Kinase (AID 959)
# Pyruvate kinase (Leishmania mexicana), sequence (Q27686 2-499 E452W): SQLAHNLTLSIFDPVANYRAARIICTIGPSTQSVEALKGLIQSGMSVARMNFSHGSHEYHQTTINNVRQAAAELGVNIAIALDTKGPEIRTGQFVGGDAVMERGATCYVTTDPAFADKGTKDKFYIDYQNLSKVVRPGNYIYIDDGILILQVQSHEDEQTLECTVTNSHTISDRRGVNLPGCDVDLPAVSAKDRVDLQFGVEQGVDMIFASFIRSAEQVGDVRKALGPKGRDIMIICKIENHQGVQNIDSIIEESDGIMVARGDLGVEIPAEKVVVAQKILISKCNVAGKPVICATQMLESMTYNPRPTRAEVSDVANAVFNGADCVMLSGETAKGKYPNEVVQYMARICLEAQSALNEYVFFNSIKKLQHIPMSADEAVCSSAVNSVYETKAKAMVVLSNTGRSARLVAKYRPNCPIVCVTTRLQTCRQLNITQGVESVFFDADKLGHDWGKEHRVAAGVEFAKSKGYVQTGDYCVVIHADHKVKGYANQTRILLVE
# Procedure, shortened: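 Eight-point qHTS titrations in triplicate, data normalized to DMSO neutral control. Reaction: 0.2 nM LmPYK E451W mutant, 0.5 mM PEP, 0.1 mM ADP, 7 mM MgCl2, pH 7.2, one hour at room temperature; luminescent ATP detection.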
# [16] = target: Alpha-galactosidase A (Homo sapiens) (UniProt P06280); assay: Counterscreen for Glucocerebrosidase Inhibitors: qHTS Assay for Human alpha-Galactosidase at pH 4.5 (AID 992)
# Alpha-galactosidase A (Homo sapiens), sequence (P06280 whole entry, looked up): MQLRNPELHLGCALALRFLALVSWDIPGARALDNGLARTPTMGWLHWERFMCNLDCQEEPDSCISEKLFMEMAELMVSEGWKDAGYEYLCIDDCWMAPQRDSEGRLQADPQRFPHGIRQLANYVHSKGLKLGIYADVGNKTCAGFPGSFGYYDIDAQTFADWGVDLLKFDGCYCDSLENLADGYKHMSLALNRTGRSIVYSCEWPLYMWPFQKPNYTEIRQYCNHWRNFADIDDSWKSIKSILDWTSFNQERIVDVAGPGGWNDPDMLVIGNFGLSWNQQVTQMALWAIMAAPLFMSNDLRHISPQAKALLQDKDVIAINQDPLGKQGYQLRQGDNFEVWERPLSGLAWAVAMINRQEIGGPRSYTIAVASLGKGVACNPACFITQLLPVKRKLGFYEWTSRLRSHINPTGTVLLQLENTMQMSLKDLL
# Procedure, shortened: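 Concentration-response curves (0.7 nM to 77 uM final) were modeled with the Hill equation to give AC50. Reactions: 2 nM enzyme, 80 uM fluorogenic alpha-galactoside, pH 4.5 citric acid buffer, 20 min, room temperature.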
# [17] = target: alpha-glucosidase (Oryza sativa, rice) (UniProt Q653V4); assay: Counterscreen for Glucocerebrosidase Inhibitors: qHTS Assay for Rice alpha-Glucosidase at pH 5.0 (AID 997)
# Procedure, shortened: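 Rice alpha-glucosidase (4 nM final) with 400 uM 4-methylumbelliferyl-alpha-D-glucopyranoside in citrate buffer pH 5.0, 20 min at room temperature, stopped at pH 10; fluorescence 365/440 nm, compounds 0.7 nM–77 uM, AC50 from Hill fits.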
# [18] = qHTS Assay for Lipid Storage Modulators (AID 1519; calls by dose curve); settings: Drosophila S3 cells, BODIPY lipid droplet/cell ratio, laser cytometry, cells loaded with oleic acid
# Procedure, shortened: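 Cells seeded at 5,000 per well were treated with compounds over a concentration series and loaded with oleic acid (400 uM, as added). Lipid droplet fluorescence (488 nm excitation, 500-530 nm channel) was read by laser-scanning cytometry and normalized to 20 uM Triacsin C.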
structure (smiles),measurement,setting,value
S=C(Nc1ccccc1)Nc1nccs1,"activity change, negative = inhibition",[1],-16.9% (inactive)
same,Potency,[2],0.794 µM (active)
same,"activity change, negative = inhibition",[3],0.515% (inactive)
same,"activity, negative = inhibition",[4],11.6% (inactive)
same,Potency,[5],> 46 µM (inactive)
same,Potency,[6],> 46 µM (inactive)
same,Potency,[7],inactive
same,Potency,[8],inactive
same,outcome,[9],inactive
same,Potency,[10],inactive
same,Potency,[11],20 µM (active)
same,Potency,[12],inactive
same,Potency,[13],inactive
same,outcome,[14],inactive
same,Potency,[15],inactive
same,outcome,[16],inactive
same,outcome,[17],inactive
same,"activity change, negative = inhibition",[18]; at 57.5 µM (top of the series),-0.0683% (inactive)
same,max response,[18]; measured here: cell count channel max response,-12.9%
